Experimental data: PubChem BioAssay AID1159580 (chemical genetic matrix, 2015)
About 2,000 (36%) of roughly 5,500 compounds were called active. About 18% were inconclusive and are not listed. Rule as the data show it: active = normalized growth mostly below about 0.91 (no sharp cut-off); inconclusive = no clear call, values can overlap the other calls; inactive = mostly above about 0.92. The list shows a part of the results.

Experiment: chemical genetic growth profiling, strain panel (AID 1159580);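 also: tested at 20 µM; growth read once vehicle control cultures reached saturation at 30 °C; 1 = growth at the plate median or of vehicle wells; lower values mean less growth of the strain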
Settings: S. cerevisiae deletion strains, growth OD

Measured: normalized growth

CC(=O)c1c(O)cc(O)cc1O
inactive: locus YAL021C, strain ccr4, stronger effect = lower value 1.04 | locus YAL026C, strain drs2, stronger effect = lower value 0.987 | locus YAL030W, strain snc1, stronger effect = lower value 0.981 | locus YBL061C, strain skt5, stronger effect = lower value 0.985 | locus YBR009C, strain hhf1, stronger effect = lower value 1.02 | locus YBR023C, strain chs3, stronger effect = lower value 0.995 | locus YBR171W, strain sec66, stronger effect = lower value 0.964 | locus YBR231C, strain swc5, stronger effect = lower value 0.947 | locus YBR279W, strain paf1, stronger effect = lower value 0.991 | locus YCL011C, strain gbp2, stronger effect = lower value 0.978 | locus YCL016C, strain dcc1, stronger effect = lower value 1.03 | locus YCL061C, strain MRC1, stronger effect = lower value 1 | locus YCL069W, strain vba3, stronger effect = lower value 0.949 | locus YCR088W, strain abp1, stronger effect = lower value 0.967 | locus YDL005C, strain med2, stronger effect = lower value 0.97 | locus YDL040C, strain nat1, stronger effect = lower value 0.973 | locus YDR001C, strain nth1, stronger effect = lower value 0.981 | locus YDR069C, strain doa4, stronger effect = lower value 0.937 | locus YDR137W, strain rgp1, stronger effect = lower value 1.01 | locus YDR159W, strain sac3, stronger effect = lower value 0.967 | locus YDR195W, strain ref2 0.914 | locus YDR297W, strain sur2, stronger effect = lower value 0.982 | locus YDR334W, strain swr1, stronger effect = lower value 0.96 | locus YDR335W, strain msn5, stronger effect = lower value 0.973 | locus YDR392W, strain spt3, stronger effect = lower value 0.952 | locus YEL003W, strain gim4, stronger effect = lower value 0.979 | locus YEL037C, strain rad23, stronger effect = lower value 0.974 | locus YEL061C, strain CIN8 (second series), stronger effect = lower value 0.961 | locus YER015W, strain faa2, stronger effect = lower value 0.988 | locus YER016W, strain bim1, stronger effect = lower value 0.972 | locus YER111C, strain swi4, stronger effect = lower value 0.975 | locus YER155C, strain BEM2 (second series), stronger effect = lower value 0.969 | locus YFR010W, strain ubp6, stronger effect = lower value 0.948 | locus YGL167C, strain pmr1, stronger effect = lower value 0.992 | locus YGL173C, strain kem1, stronger effect = lower value 0.993 | locus YGL227W, strain vid30, stronger effect = lower value 0.968 | locus YGL240W, strain doc1, stronger effect = lower value 0.981 | locus YGL253W, strain hxk2, stronger effect = lower value 0.938 | locus YHR013C, strain ard1, stronger effect = lower value 0.985 | locus YHR027C, strain rpn1, stronger effect = lower value 0.997 | locus YHR030C, strain SLT2, stronger effect = lower value 0.986 | locus YHR079C, strain IRE1, stronger effect = lower value 0.974 | locus YHR142W, strain chs7, stronger effect = lower value 0.988 | locus YJL092W, strain hpr5, stronger effect = lower value 0.978 | locus YJL095W, strain BCK1 (second series), stronger effect = lower value 0.981 | locus YJL095W, strain BCK1, stronger effect = lower value 0.992 | locus YJL115W, strain asf1, stronger effect = lower value 0.999 | locus YJL129C, strain trk1, stronger effect = lower value 0.977 | locus YJL154C, strain vps35, stronger effect = lower value 0.973 | locus YJL164C, strain tpk1, stronger effect = lower value 1.02 | locus YJL166W, strain qcr8, stronger effect = lower value 0.989 | locus YJL187C, strain SWE1, stronger effect = lower value 0.99 | locus YJR066W, strain TOR1, stronger effect = lower value 0.952 | locus YKL160W, strain elf1, stronger effect = lower value 1.03 | locus YKR026C, strain gcn3, stronger effect = lower value 0.948 | locus YKR091W, strain srl3, stronger effect = lower value 0.988 | locus YLL001W, strain dnm1, stronger effect = lower value 0.978 | locus YLL026W, stronger effect = lower value 0.998 | locus YLL041C, strain sdh2, stronger effect = lower value 0.983 | locus YLR027C, strain aat2, stronger effect = lower value 0.993 | locus YLR113W, strain HOG1, stronger effect = lower value 0.97 | locus YLR221C, strain rsa3, stronger effect = lower value 0.955 | locus YLR258W, strain gsy2, stronger effect = lower value 0.989 | locus YLR262C, strain YPT6 (second series), stronger effect = lower value 1.06 | locus YLR320W, strain mms22, stronger effect = lower value 0.978 | locus YLR342W, strain FKS1, stronger effect = lower value 0.978 | locus YLR357W, strain rsc2, stronger effect = lower value 0.982 | locus YLR370C, strain arc18, stronger effect = lower value 0.961 | locus YLR384C, strain iki3, stronger effect = lower value 0.973 | locus YML120C, strain ndi1, stronger effect = lower value 0.998 | locus YMR058W, strain fet3, stronger effect = lower value 0.975 | locus YMR125W, strain sto1, stronger effect = lower value 0.958 | locus YMR129W, stronger effect = lower value 0.978 | locus YMR205C, strain PFK2, stronger effect = lower value 1.03 | locus YMR231W, strain pep5, stronger effect = lower value 0.968 | locus YNL071W, strain lat1, stronger effect = lower value 0.984 | locus YNL183C, strain NPR1, stronger effect = lower value 0.938 | locus YNL209W, strain ssb2, stronger effect = lower value 0.997 | locus YNL248C, strain rpa49, stronger effect = lower value 1.01 | locus YNL322C, strain KRE1 (second series), stronger effect = lower value 0.99 | locus YNR049C, strain mso1, stronger effect = lower value 0.978 | locus YOR001W, strain rrp6, stronger effect = lower value 0.922 | locus YOR070C, strain gyp1, stronger effect = lower value 0.988 | locus YOR080W, strain dia2, stronger effect = lower value 0.962 | locus YOR083W, strain WHI5, stronger effect = lower value 1.03 | locus YOR106W, strain vam3, stronger effect = lower value 1.04 | locus YOR231W, strain MKK1, stronger effect = lower value 0.982 | locus YOR265W, strain rbl2, stronger effect = lower value 0.976 | locus YOR270C, strain vph1, stronger effect = lower value 1.01 | locus YOR290C, strain snf2, stronger effect = lower value 1.03 | locus YPL051W, strain arl3, stronger effect = lower value 0.965 | locus YPL078C, strain atp4, stronger effect = lower value 1.03 | locus YPL106C, strain sse1, stronger effect = lower value 0.958 | locus YPL240C, strain hsp82, stronger effect = lower value 0.979 | locus YPL256C, strain CLN2, stronger effect = lower value 0.973
